SMILES strings stand for the structures. Structures can show the parent of a compound that is named as a salt.

For the assay, the system named is Saccharomyces cerevisiae BY4741 SeMeCo community. The assay is described as follows: z-score of subpopulation abundance vs DMSO median, subpopulation auxotrophic for HLUM; higher = larger share of this subpopulation than in DMSO controls. Particulars: 10 µM; 24 h; SM minimal medium; subpopulation (auxotrophy): HLUM. The method, boiled down:
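A community of Saccharomyces cerevisiae BY4741 was built from four plasmids that each restored one auxotrophy and encoded a distinct fluorescent protein. Pre-grown overnight to OD600 1.0 and diluted to 0.3, it was dispensed at 70 µl into 384-well plates acoustically predosed with library drugs for a final 10 µM, and grown 24 h in minimal SM medium. Cells were then paraformaldehyde-fixed and imaged by automated confocal microscopy. Thresholds and autofluorescence correction came from single-auxotroph fluorescent strains, and each subpopulation's abundance was scored as a z-score relative to the vehicle-well median.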
Turning to `CN(C)[C@@H](CCOc1cccc2ccccc12)c1ccccc1` [Dapoxetine HCl], the “z-score of subpopulation abundance” value was -0.01. To `Nc1ccc(S(=O)(=O)Nc2ccnn2-c2ccccc2)cc1` [Sulfaphenazole] belongs 0.07. In the case of `C[C@@H]1CC(=O)NN=C1c1ccc(NN=C(C#N)C#N)cc1` [Levosimendan], the “z-score of subpopulation abundance” value is -0.43. Under `CCN1CCC[C@H]1CNC(=O)c1cc(S(N)(=O)=O)ccc1OC` [Levosulpiride] stands -0.54; under `CN1CCN(CCCN2c3ccccc3Sc3ccc(C(F)(F)F)cc32)CC1` [Trifluoperazine 2HCl], -0.04.

Regarding `COc1ccc2c(c1)c(CC(=O)OCC(=O)O)c(C)n2C(=O)c1ccc(Cl)cc1` [Acemetacin], the “z-score of subpopulation abundance” value is -0.61. Take `CC[C@H]1OC(=O)[C@H](C)[C@@H](O[C@H]2C[C@@](C)(OC)[C@@H](O)[C@H](C)O2)[C@H](C)[C@@H](O[C@@H]2O[C@H](C)C[C@H](N(C)C)[C@H]2O)[C@](C)(O)C[C@@H](C)CN(C)[C@H](C)[C@@H](O)[C@]1(C)O` [Azithromycin]: the “z-score of subpopulation abundance” value worked out at 0.36. As for `Clc1ccccc1C(c1ccccc1)(c1ccccc1)n1ccnc1` [Clotrimazole], the “z-score of subpopulation abundance” value came out at 9.79.

Take `CO/N=C(\C(=O)N[C@@H]1C(=O)N2C(C(=O)O)=C(CSc3nc(=O)c(O)nn3C)CS[C@H]12)c1csc(N)n1` [Ceftriaxone Sodium Trihydrate]: the “z-score of subpopulation abundance” value worked out at 0.83. Under `C[C@H](NCc1ccc(OCc2cccc(F)c2)cc1)C(N)=O` [Safinamide] stands 0.95; under `CCOC(=O)C1=C(C)NC(C)=C(C(=O)OC)C1c1cccc(Cl)c1Cl` (stereo not drawn) [Felodipine], -1.13. Turning to `C[C@@H](O)[C@H]1C(=O)N2C(C(=O)O)=C([C@H]3CCCO3)S[C@H]12` [Faropenem Sodium], the “z-score of subpopulation abundance” value is -0.05. To `O=C1CCc2cc(OCCCCc3nnnn3C3CCCCC3)ccc2N1` [Cilostazol] belongs -0.57; to `COc1cc(NS(=O)(=O)c2ccc(N)cc2)ncn1` [Sulfamonomethoxine], 0.33; to `Nc1nc2ccc(OC(F)(F)F)cc2s1` [Riluzole], 0.8. Turning to `NC(=O)N1c2ccccc2CC(=O)c2ccccc21` [Oxcarbazepine], the “z-score of subpopulation abundance” value is 0.1. Under `CCCCC(F)(F)[C@@]1(O)CC[C@H]2[C@@H](CC(=O)[C@@H]2CCCCCCC(=O)O)O1` [Lubiprostone] stands -0.37. Under `CCCCCc1ccc(C)cc1O` [Amylmetacresol] stands 0.41. `CCN(CC)CCOC(=O)c1ccc(N)cc1` [Procaine HCl]: the “z-score of subpopulation abundance” value is 0.26.

With `O=C(O)CCC(=O)Nc1ccc(S(=O)(=O)Nc2nccs2)cc1` [Succinylsulfathiazole], the “z-score of subpopulation abundance” value is -0.62. Under `N[C@@H]1CONC1=O` [D-Cycloserine] stands 0.69; under `CCOC(=O)C1=C[C@]2(CC)CCCN3CCc4c(n1c1ccccc41)[C@@H]32` [Vinpocetine], 0.54. Under `COc1ccc2cc(C(=O)O)ccc2c1` [6-Methoxy-2-naphthoic acid] stands 1.63. Take `CCC(=O)c1c(O)cc(O)cc1O` [Flopropione]: the “z-score of subpopulation abundance” value is -0.26. Under `Oc1c(Cl)cc(Cl)c(Cl)c1Cc1c(O)c(Cl)cc(Cl)c1Cl` [Hexachlorophene] stands 7.77; under `CCCCCCCCc1ccc(CCC(N)(CO)CO)cc1` [Fingolimod], -1.27; under `CC1(C)S[C@@H]2[C@H](NC(=O)[C@H](N)c3ccc(O)cc3)C(=O)N2[C@H]1C(=O)O` [Amoxicillin], 0.49. With `CCCc1nc(C)c2c(=O)nc(-c3cc(S(=O)(=O)N4CCN(CC)CC4)ccc3OCC)[nH]n12` [Vardenafil HCl Trihydrate], the “z-score of subpopulation abundance” value turned out to be 0.24. Consider `CC[C@@]1(O)C(=O)OCc2c1cc1n(c2=O)Cc2cc3c(CN(C)C)c(O)ccc3nc2-1` [Topotecan HCl], for which the “z-score of subpopulation abundance” value was -0.39. For `CCC(C)(C)C(=O)O[C@H]1C[C@@H](C)C=C2C=C[C@H](C)[C@H](CC[C@@H]3C[C@@H](O)CC(=O)O3)[C@H]21` [Simvastatin], the “z-score of subpopulation abundance” value worked out at 2.55.

With `COCCCN1CCC(NC(=O)c2cc(Cl)c(N)c3c2OCC3)CC1` [Prucalopride], the “z-score of subpopulation abundance” value is -0.34.

Turning to `CO/N=C(\C(=O)N[C@@H]1C(=O)N2C(C(=O)O)=C(CSc3nc(C)c(CC(=O)O)s3)CS[C@H]12)c1csc(N)n1` [Cefodizime Sodium], the “z-score of subpopulation abundance” value was -0.81.

For the compound `CNCC[C@H](Oc1cccc2ccccc12)c1cccs1` [Duloxetine], the “z-score of subpopulation abundance” value is -0.23. Under `C1N2CN3CN1CN(C2)C3` [Methenamine] stands -0.16.

As to `O=C(Nc1cccc(C2=NCCN2)c1)Nc1cccc(C2=NCCN2)c1` [Imidocarb dipropionate], the “z-score of subpopulation abundance” value stood at 0.13. Under `C[C@H]1c2cccc(O)c2C(O)=C2C(=O)[C@]3(O)C(O)=C(C(N)=O)C(=O)[C@@H](N(C)C)[C@@H]3[C@@H](O)[C@@H]21` [Doxycycline] stands 0.32; under `CCc1c2c(nc3ccc(OC(=O)N4CCC(N5CCCCC5)CC4)cc13)-c1cc3c(c(=O)n1C2)COC(=O)[C@]3(O)CC` [Irinotecan HCl Trihydrate], 0.04. Under `C/C=C\c1ccc(O)c(OC)c1` [Isoeugenol] stands 0.03.

For the origin of these results see the supplement of paper PMC8975748.
